The list is not random: actives were taken first. Their share in the collection is about 3.4%.
FBW7 activator: activators of human E3 ligase FBW7 | 0.13% of 650,000 active | Q969H0 | normalized activity (activation), % at 26.1 µM | AlphaScreen FBW7–phospho-cyclin E peptide binding, activator screen; in the data active = normalized activity above about 1.9%;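 note: purified mutant Fbw7 with reduced substrate affinity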
Target sequence (Q969H0 whole entry, looked up): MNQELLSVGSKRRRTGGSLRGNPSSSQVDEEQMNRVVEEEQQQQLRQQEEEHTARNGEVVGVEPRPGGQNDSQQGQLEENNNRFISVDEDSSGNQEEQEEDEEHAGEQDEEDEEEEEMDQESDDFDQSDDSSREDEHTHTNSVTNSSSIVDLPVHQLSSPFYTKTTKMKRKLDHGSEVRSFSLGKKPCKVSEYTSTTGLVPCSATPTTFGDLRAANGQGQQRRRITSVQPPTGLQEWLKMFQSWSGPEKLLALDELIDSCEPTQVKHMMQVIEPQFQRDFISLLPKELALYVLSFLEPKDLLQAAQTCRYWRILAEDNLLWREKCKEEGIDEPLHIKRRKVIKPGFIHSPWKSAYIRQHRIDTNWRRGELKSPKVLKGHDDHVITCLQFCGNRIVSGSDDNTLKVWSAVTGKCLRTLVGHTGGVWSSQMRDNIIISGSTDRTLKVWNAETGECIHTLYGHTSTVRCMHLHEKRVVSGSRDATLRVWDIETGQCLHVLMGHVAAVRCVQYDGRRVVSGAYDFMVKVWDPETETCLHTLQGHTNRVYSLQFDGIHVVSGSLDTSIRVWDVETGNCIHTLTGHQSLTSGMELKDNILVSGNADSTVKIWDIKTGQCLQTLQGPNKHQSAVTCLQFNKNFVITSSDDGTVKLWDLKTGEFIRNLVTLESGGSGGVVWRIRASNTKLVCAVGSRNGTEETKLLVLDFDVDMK
GPR151 ag: activators of human GPR151. Q8TDV0. PathHunter beta-arrestin GPR151 cells, luminescence. activation, % at 11.2 µM. 1% of 650,000 active. AID 1508602; in the data active = activation above about 4.9%
TEAD-YAP inh: TEAD-YAP interaction inhibition. HEK-TIYL cells, TEAD-Gal4/YAP UAS-luciferase luminescence. 1.4% of 640,000 active. inhibition, % at 9.12 µM. AID 1259422; in the data active = inhibition above about 32%
MITF primary: inhibitors of human MITF | O75030 | AlphaScreen MITF homodimerization, bead proximity signal | inhibition, % at 2.6 µM | 0.91% of 650,000 active | AID 1259374; in the data active = inhibition above about 50%
Numbers stand for hits; i = inactive.

SMILES | FBW7 activator | GPR151 ag | TEAD-YAP inh | MITF primary
O=C(NCCOc1ccccc1F)c1ccc2ccccc2n1 | i | i | 58.2 | i
Nc1c(C(=O)Nc2cccc(C(=O)O)c2)sc2nc3c(cc12)CCC3 | i | i | 57 | i
c1ccc2c(c1)CC(c1nc3ccc(-c4ccncc4)cc3[nH]1)CCO2 (stereo not drawn) | i | i | 41.4 | i
c1ccc(-c2cnc3ccc(NCc4ccccn4)nn23)cc1 | i | i | 39 | i
CC1=C(C(=O)Nc2ccc(F)cc2)C(c2ccsc2)C2=C(CC(C)(C)CC2=O)N1 (stereo not drawn) | i | i | i | i
COc1ccc2c(c1)OCC(Cc1ccc(OC)c(OC)c1)C2=O (stereo not drawn) | i | i | 48 | i
Nc1noc2c1C(C1CC=CCC1)C1=C2CCCC1=O (stereo not drawn) | i | i | i | i
c1ccc(CN2CCC(Nc3ncnc4nc(Nc5ccc(N6CCOCC6)cc5)[nH]c34)CC2)cc1 | i | i | i | i
O=C1CCCC2=C1C(c1ccc(O)cc1)Nc1ccc(C(=O)c3ccccc3)cc1N2 (stereo not drawn) | i | i | 34 | i
O=C(c1ccc(Cl)cc1)c1cc([N+](=O)[O-])ccc1N1CCOCC1 | i | i | 52.6 | i
CCOc1ccc(-c2nc3cc(N)ccc3o2)cc1 | i | i | 76 | i
CCN(C(C)=O)c1nnc(-c2ccc(C)cc2)s1 | i | i | 47.5 | i
Cc1ccc(Cl)cc1N1CCN(C(=O)c2coc(=O)c3ccccc23)CC1 | i | i | 61 | i
O=C(Nc1ccccc1OC(F)F)c1ccc(F)cc1 | i | i | i | i
CN(Cc1ccn[nH]1)C(=O)CC1C(=O)NCCN1CC(c1ccccc1)c1ccccc1 (stereo not drawn) | i | i | i | i
NC(=O)c1ccc(NC(=O)COC(=O)c2ccccc2Oc2ccccc2)cc1 | i | i | i | i
C/C(=N\NC(=O)c1ccccc1O)c1cccs1 | i | i | 38 | i
O=C(Nc1cccc(-c2nc3ccccc3s2)c1)c1cc([N+](=O)[O-])ccc1Cl | i | i | 36 | i
COc1ccccc1COCC(O)CNC(C)(C)C (stereo not drawn) | i | i | i | i
CO[C@H](C(=O)[C@@H](O)[C@@H](C)O)[C@@H]1Cc2cc3cc(O[C@H]4C[C@@H](O[C@H]5C[C@@H](O)[C@H](O)[C@@H](C)O5)[C@H](O)[C@@H](C)O4)c(C)c(O)c3c(O)c2C(=O)[C@H]1O[C@H]1C[C@@H](O[C@H]2C[C@@H](O[C@H]3C[C@](C)(O)[C@H](O)[C@@H](C)O3)[C@@H](O)[C@@H](C)O2)[C@H](O)[C@@H](C)O1 | i | i | 92 | i
c1cc(-n2cnc3c(Nc4ccc(N5CCOCC5)cc4)nc(NCCN4CCOCC4)nc32)cs1 | i | i | 45 | i
CC(=O)Nc1ccc(Nc2ccnc(Nc3ccncn3)n2)cc1 | i | i | i | i
C=CCN=c1scc(-c2ccco2)n1/N=C/c1cccs1 | i | i | 34 | i
Cc1nc2c(-c3ccccc3)cnn2c(N)c1-c1ccccc1 | i | i | 90 | i
CCOC(=O)C(C)Oc1cc(OC(C)C(=O)OCC)c2c3c(c(=O)oc2c1)CCCC3 (stereo not drawn) | i | i | i | i
SMILES | FBW7 activator | GPR151 ag | TEAD-YAP inh | MITF primary
COC(=O)/C=C\C(=O)Nc1ccc(Br)c(C)c1 | i | i | 47 | i
CCOC(=O)c1c(NC(=O)Cc2ccc(Cl)cc2)sc(C(=O)Nc2cccc(Cl)c2C)c1C | i | i | i | i
CCOc1cc(C#N)c(NC(=O)c2ccco2)cc1OCC | i | i | 52 | i
O=[N+]([O-])c1cccc(S(=O)(=O)NCc2ccco2)c1 | i | i | i | i
COc1cc(/C=c2\sc3nc4ccccc4n3c2=O)ccc1OCCOc1ccc(C)c(C)c1 | i | i | i | i
Cc1cc(OCCOc2ccc(C=C3C(=O)NC(=O)NC3=O)cc2)ccc1Cl | i | i | i | i
Cc1cccc2c1N(C(=O)CN1C(=O)CCC1=O)C(C)(C)c1ssc(=S)c1-2 | i | i | i | i
COc1ccc(COC(=O)c2c(SC)nsc2SC)cc1 | i | i | 38 | i
CS(=O)(=O)N1CCN(Cc2ccco2)CC1 | i | i | i | i
Fc1ccc(CSc2nnnn2-c2ccc3c(c2)OCO3)c(Cl)c1 | i | i | 51 | i
CCOC(=O)c1ccccc1NC(=O)C(C)N(c1ccc(OCC)cc1)S(C)(=O)=O (stereo not drawn) | i | i | 57.0 | i
COc1ccc(C(=O)N/N=C/c2cc(Cl)cc(Br)c2O)cc1 | i | i | 33.4 | i
CN1CCOc2cc(/C=C3\C(=O)Nc4ccccc43)ccc21 | i | i | i | i
NC(N)=NS(=O)(=O)c1ccc(N/C=C/C(=O)c2ccc(Cl)c(Cl)c2)cc1 | i | i | i | i
COc1ccc(-c2cnc3ccc(NCc4ccccn4)nn23)cc1 | i | i | 45 | i
Cc1ccc2nc(/C(C#N)=C/c3ccccc3O)[nH]c2c1 | i | i | 97 | i
OC[C@@H]1CCCN1c1ccnc2c(-c3cnn(Cc4ccccc4)c3)cnn12 | i | i | i | i
Cc1ccc(Nc2nc3nonc3n3nnnc23)cc1C | i | i | i | i
Cc1ccc(-n2ncc3c(N4CCCC4)ncnc32)cc1 | i | i | 48.0 | i
C=CCc1ccc(OCCCNC(C)CC)c(OC)c1 (stereo not drawn) | i | i | i | i
Cc1sc(NC(=O)CN(C(=O)c2ccccc2)C2CCCCC2)c(C(N)=O)c1C | i | i | 36 | i
COc1ccccc1NC(=O)C1CC(=O)OC1(C)C (stereo not drawn) | i | i | i | i
CCCN=Cc1c(O)[nH]c2ccccc12 | i | i | i | i
CN(CCc1ccccn1)Cc1cccc2ccccc12 | i | i | i | i
CC1CCCC(N2CCN(c3ncccn3)CC2)C1 (stereo not drawn) | i | i | i | i
SMILES | FBW7 activator | GPR151 ag | TEAD-YAP inh | MITF primary
CC(=O)c1ccc(-c2cc(F)cc3c2OC(CNC(=O)/C=C/c2cccnc2)C3)s1 (stereo not drawn) | i | i | 33 | i
O=C(CN1CCN(S(=O)(=O)N2CCCCCC2)CC1)Nc1ccc(F)cc1 | i | i | i | i
COc1cc2c(cc1OC)C(C(=O)N1CCCC(C)C1)C1c3ccccc3CCN1C2=O (stereo not drawn) | i | i | i | i
c1ccc(OCCNCCN2CCOCC2)cc1 | i | i | i | i
Cc1cccc(OCCCC(=O)Nc2nccs2)c1 | i | i | i | i
Cc1c(C(=O)Nc2ccc(F)c(Cl)c2)sc2ncn(CC(=O)N3CCCCC3)c(=O)c12 | i | i | i | i
Cc1cc(Nc2ccc(N3CCOCC3)cc2)nc(Nc2cccc(N(C)C)c2)n1 | i | i | 54 | i
O=C(O)CNc1cc(N2CCCCCC2)c2noc3c2c1C(=O)c1ccccc1-3 | i | i | 77 | 61
O=c1c2c3c(sc2nc2c4ccccc4cnn12)CCCC3 | i | i | 53 | i
Cc1cccc(OCC(=O)N(CCn2cccn2)c2nc3c(F)cccc3s2)c1 | i | i | 43 | i
